Source: PubChem BioAssay (NCATS)
“And” between values parts separate entries of the source, which are not always exact repeats. Identical values can stand only once. Unmarked numbers belong to inactive results. Results filed as inconclusive are left out. Entries that show only a call come without a potency. The source made the active and inactive calls. Unless noted, calls come from the whole dose curve; as a rule, active = well fitted curve in the direction sought with a large enough effect; inconclusive = small, poorly fitted or top-dose-only effect, or another doubt; inactive = no such curve, though single readings can be large; an effect the other way counts as inactive or inconclusive.

Columns and labels:
[1] = target: Cytochrome P450 1A2 (Homo sapiens) (UniProt P05177); experiment: p450-cyp1a2 (AID 410; calls by dose curve; note: potency is the fitted concentration of half-maximal effect)
Chain of Cytochrome P450 1A2 (Homo sapiens) (P05177 whole entry, looked up): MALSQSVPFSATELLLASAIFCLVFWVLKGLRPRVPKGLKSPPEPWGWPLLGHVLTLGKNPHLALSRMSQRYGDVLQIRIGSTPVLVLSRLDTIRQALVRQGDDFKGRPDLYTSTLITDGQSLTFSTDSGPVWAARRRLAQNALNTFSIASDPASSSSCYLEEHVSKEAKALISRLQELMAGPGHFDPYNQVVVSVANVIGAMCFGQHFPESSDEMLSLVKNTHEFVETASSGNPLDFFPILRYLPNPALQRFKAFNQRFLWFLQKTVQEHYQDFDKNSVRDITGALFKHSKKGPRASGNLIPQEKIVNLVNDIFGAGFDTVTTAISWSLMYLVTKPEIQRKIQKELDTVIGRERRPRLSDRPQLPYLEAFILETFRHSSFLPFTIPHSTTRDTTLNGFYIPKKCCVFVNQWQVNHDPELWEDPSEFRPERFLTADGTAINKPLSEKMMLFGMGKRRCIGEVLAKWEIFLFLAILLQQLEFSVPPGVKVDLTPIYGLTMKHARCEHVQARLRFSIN
How it was run: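 Read-out is luminescence from luciferin produced by CYP1A2 demethylation of Luciferin-ME (100uM, at Km). Detection reagent stopped the 60 min NADPH-dependent reaction; signals were normalized to 57 uM furafylline.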

[2] = target: Glucocorticoid receptor (Homo sapiens) (UniProt P04150); experiment: GR-GFP Redistribution (AID 450;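 active = compounds whose dose series gives a full or clear partial fitted curve of increased nuclear translocation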; note: potency is the fitted concentration of half-maximal effect); settings: U2OS GR-GFP nuclear translocation, laser cytometry, 2 h
Chain of Glucocorticoid receptor (Homo sapiens) (P04150 whole entry, looked up, the tested form may be a part): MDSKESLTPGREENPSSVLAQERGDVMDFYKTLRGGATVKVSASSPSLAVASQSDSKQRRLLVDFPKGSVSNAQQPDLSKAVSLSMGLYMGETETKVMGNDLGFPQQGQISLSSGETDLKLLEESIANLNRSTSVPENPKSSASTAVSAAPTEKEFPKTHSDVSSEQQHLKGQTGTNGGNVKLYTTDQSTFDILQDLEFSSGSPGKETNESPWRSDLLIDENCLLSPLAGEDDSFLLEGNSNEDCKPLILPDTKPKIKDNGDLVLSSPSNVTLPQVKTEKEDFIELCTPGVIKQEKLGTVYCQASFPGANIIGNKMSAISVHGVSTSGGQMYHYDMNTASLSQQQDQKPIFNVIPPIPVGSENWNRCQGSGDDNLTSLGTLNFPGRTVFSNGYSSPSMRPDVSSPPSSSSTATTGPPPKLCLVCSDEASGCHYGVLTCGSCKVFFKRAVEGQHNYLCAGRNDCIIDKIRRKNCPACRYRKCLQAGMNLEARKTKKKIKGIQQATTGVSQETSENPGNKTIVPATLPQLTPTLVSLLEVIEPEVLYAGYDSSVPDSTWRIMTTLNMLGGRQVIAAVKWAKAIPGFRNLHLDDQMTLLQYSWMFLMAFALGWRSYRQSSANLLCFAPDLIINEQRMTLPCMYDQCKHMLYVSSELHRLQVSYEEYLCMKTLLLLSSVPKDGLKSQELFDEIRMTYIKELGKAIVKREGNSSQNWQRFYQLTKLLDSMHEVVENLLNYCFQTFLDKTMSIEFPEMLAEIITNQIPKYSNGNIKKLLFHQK

[3] = target: Glucocorticoid receptor (Homo sapiens) (UniProt P04150); experiment: GR-EFC Redistribution (AID 451; calls by dose curve; note: potency is the fitted concentration of half-maximal effect); settings: CHO-K1 GR-EFC translocation, beta-gal luminescence, 2 h
How it was run: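 CHO-K1 cells stably expressing nuclear-localized β-gal enzyme acceptor and GR fused C-terminally to the enzyme donor fragment; ligand-driven nuclear translocation restores β-gal by complementation. Compounds titrated up to 46 uM final, 2 h at 37 °C; luminescence read.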

[4] = target: Mitogen-activated protein kinase 10 (Mus musculus) (UniProt Q61831); experiment: JNK3 AlphaScreen Assay (AID 530; active = well fitted curve in either direction with a large enough effect, not every such curve was filed as active;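 note: kinase came from lysate of stimulated human HepG2 cells; signal reports phosphorylation of biotinylated GST-cJun 1-79 at Ser73 with 10 µM ATP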)
How it was run: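 Biotinylated GST-cJun(1-79) served as substrate for JNK3 in HepG2 lysates stimulated with IL-1beta and TNF-alpha. ATP was 10 uM final, pH 7.6. Ser73 phosphorylation was quantified by AlphaScreen (680 nm excitation).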

[5] = target: Guanine nucleotide-binding protein G(i) subunit alpha-1 (Homo sapiens) (UniProt P63096); experiment: qHTS Assay for Inhibitors of RGS12 GoLoco Motif Activity (Green Fluorophore) (AID 879);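 note: negative values mean loss of peptide binding seen as reduced polarization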
Chain of Guanine nucleotide-binding protein G(i) subunit alpha-1 (Homo sapiens) (P63096 whole entry, looked up): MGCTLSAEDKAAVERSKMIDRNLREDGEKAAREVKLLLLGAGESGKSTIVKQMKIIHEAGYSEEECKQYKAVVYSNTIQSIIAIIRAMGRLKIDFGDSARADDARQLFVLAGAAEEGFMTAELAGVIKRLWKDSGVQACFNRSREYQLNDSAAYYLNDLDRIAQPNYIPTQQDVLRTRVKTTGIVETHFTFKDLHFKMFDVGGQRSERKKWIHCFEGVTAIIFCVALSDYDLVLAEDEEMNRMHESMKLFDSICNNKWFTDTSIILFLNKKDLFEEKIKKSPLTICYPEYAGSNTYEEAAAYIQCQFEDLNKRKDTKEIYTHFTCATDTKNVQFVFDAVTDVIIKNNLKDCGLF
How it was run: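 A drop in FITC polarization marked displacement of the FITC-tagged RGS12 GoLoco peptide (10 nM) from Gαi1 (50 nM). Compounds were incubated 10 min at room temperature in Tris pH 7.5 buffer containing 150 mM NaCl, 0.1 mM GDP and 0.05% NP40; unlabeled peptide titration served as control.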

[6] = target: Cytochrome P450 3A4 (Homo sapiens) (UniProt P08684); experiment: qHTS Assay for Activators of Cytochrome P450 3A4 (AID 885); note: nearly all actives have a fitted effect of over 65% in size
Chain of Cytochrome P450 3A4 (Homo sapiens) (P08684 whole entry, looked up): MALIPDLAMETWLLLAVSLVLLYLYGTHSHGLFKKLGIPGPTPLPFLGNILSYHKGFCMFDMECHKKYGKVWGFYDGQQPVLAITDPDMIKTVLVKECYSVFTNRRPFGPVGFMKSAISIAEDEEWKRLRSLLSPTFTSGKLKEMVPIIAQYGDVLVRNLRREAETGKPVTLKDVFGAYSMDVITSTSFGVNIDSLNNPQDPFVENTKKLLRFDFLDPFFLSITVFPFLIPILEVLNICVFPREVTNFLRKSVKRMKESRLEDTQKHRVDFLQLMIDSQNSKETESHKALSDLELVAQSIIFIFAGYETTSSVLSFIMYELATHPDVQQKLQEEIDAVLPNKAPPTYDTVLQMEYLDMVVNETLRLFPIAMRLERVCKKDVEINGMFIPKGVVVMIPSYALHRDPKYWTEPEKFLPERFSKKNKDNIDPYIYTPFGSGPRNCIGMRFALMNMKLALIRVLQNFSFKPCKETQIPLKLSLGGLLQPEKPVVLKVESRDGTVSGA
How it was run: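 Activators are scored by enhanced luminescence from CYP3A4 conversion of luciferin-PPXE (25uM, equal to KM) to luciferin, after 60 min at RT with an NADPH-regenerating system.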

[7] = target: alpha-glucosidase (Oryza sativa, rice) (UniProt Q653V4); experiment: Counterscreen for Glucocerebrosidase Inhibitors: qHTS Assay for Rice alpha-Glucosidase at pH 5.0 (AID 997)
How it was run: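 Endpoint fluorogenic assay at pH 5.0: compounds (0.7 nM to 77 uM) titrated against 4 nM rice enzyme and 400 uM 4-MU-alpha-glucoside for 20 min at room temperature; NaOH/glycine stop, read ex 365/em 440 nm, Hill-fitted AC50.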

[8] = target: DNA dC->dU-editing enzyme APOBEC-3G (Homo sapiens) (UniProt Q9HC16); experiment: qHTS for inhibitors of Vif-A3G interactions: Validation (AID 588379)
Chain of DNA dC->dU-editing enzyme APOBEC-3G (Homo sapiens) (Q9HC16 whole entry, looked up): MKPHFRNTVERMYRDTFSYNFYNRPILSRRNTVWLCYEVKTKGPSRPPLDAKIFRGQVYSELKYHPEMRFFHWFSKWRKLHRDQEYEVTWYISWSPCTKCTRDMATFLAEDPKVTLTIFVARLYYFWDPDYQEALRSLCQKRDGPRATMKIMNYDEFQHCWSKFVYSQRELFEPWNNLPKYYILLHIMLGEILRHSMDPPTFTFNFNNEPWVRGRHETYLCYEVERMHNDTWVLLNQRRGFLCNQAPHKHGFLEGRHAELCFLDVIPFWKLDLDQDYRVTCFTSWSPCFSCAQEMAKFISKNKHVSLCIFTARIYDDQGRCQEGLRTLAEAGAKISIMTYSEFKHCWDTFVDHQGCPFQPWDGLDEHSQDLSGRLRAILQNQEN
How it was run: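 Yellow fluorescence (Ex 488, Em 500-530) of Vif-coexpressing HeLa A3G-eYFP cells, scanned by Acumen cytometer, reports blocked A3G degradation. Cells plated at 700/well overnight at 37 deg C before compound addition, then a further overnight compound incubation at 37 deg C.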

[9] = tested on: Zika virus NS2B-NS3 protease; experiment: Primary screen GU AMC qHTS for Zika virus inhibitors (AID 1347154); note: nearly all actives have a fitted effect of over 70% in size
How it was run: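 Unlinked Zika NS2B hydrophilic domain/NS3 protease domain noncovalent complex (25 nM final) in 10 mM Tris-HCl pH 8.0, 0.01% Tween 20, with AMC peptide substrate. Fluorescence (ex 340, em 450 nm) change over 15 min, room temperature; percent inhibition fitted to 4-parameter Hill equation.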

[10] = Primary qHTS for small molecule stabilizers of the endoplasmic reticulum resident proteome: Secreted ER Calcium Modulated Protein (SERCaMP) assay (AID 1508630)
How it was run: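 The SH-SY5Y reporter protocol was run at 3 concentrations up to 38.3 uM (primary) or 11 concentrations (follow-up): 16 h compound, 100 nM thapsigargin for 4 h, then extracellular luciferase luminescence.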

[11] = target: Rap guanine nucleotide exchange factor 3 (Homo sapiens) (UniProt O95398); experiment: Confirmatory qHTS for agonist of cAMP-regulated guanine nucleotide exchange factor 3 (EPAC1) (AID 1645881);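 note: EPAC1 catalysed release of BODIPY-GDP from Rap1B seen as fluorescence loss; nearly all actives have a fitted effect of over 75% in size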
Chain of Rap guanine nucleotide exchange factor 3 (Homo sapiens) (O95398 whole entry, looked up): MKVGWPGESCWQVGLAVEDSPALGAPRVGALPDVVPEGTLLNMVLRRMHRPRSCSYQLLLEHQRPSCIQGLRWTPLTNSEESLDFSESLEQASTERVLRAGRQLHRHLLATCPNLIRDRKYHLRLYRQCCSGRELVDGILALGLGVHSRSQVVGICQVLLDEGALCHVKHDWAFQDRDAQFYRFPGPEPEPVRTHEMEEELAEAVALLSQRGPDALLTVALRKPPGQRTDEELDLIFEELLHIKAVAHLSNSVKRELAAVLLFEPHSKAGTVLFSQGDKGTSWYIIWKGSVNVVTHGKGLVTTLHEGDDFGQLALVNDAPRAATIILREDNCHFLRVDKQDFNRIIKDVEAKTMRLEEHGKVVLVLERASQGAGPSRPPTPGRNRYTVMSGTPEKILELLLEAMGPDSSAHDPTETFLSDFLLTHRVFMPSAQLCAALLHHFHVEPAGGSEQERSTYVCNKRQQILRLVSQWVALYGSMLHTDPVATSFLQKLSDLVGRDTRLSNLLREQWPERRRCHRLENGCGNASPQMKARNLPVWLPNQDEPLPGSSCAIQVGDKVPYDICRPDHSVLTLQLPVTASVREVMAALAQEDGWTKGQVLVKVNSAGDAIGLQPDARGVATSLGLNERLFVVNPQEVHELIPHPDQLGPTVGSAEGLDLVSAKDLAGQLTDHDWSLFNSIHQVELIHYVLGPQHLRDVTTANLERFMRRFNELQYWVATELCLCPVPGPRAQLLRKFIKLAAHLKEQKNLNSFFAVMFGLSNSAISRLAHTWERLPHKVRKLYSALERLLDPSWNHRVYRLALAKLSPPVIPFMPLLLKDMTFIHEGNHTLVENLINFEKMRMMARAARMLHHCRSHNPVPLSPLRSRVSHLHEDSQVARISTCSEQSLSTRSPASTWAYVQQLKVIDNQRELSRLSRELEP

[12] = target: Cytochrome P450 2D6 (Homo sapiens) (UniProt P10635); experiment: qHTS Assay for Inhibitors and Substrates of Cytochrome P450 2D6 (AID 891); note: potency is the fitted concentration of half-maximal effect; nearly all actives have a fitted effect of over 60% in size
How it was run: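 Luminescent read-out of luciferin formed by 5 nM human CYP2D6 demethylating 30 uM Luciferin-ME EGE (Km level) over 60 min at room temperature after NADPH regeneration addition. Data normalized to full inhibition by 1.43 uM quinidine.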

[13] = target: Cytochrome P450 2C19 (Homo sapiens) (UniProt P33261); experiment: qHTS Assay for Inhibitors and Substrates of Cytochrome P450 2C19 (AID 899); note: nearly all actives have a fitted effect of over 60% in size; note: potency is the fitted concentration of half-maximal effect
Chain of Cytochrome P450 2C19 (Homo sapiens) (P33261 whole entry, looked up): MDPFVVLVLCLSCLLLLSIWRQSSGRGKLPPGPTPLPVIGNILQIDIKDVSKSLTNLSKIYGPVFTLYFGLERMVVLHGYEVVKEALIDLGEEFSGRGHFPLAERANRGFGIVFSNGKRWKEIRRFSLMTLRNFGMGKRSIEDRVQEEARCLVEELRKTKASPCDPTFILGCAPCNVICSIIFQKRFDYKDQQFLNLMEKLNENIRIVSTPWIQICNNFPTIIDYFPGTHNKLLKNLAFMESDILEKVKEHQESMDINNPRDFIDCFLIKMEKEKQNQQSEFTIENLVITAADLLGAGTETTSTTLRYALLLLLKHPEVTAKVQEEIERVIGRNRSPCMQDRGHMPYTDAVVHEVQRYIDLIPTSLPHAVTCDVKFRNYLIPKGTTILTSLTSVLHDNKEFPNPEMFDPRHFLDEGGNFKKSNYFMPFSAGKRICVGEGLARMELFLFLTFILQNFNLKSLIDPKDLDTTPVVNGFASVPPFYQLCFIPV
How it was run: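 NADPH-dependent conversion of Luciferin-H EGE (10uM, at KM) by 5nM enzyme in 50mM KPO4, 60 min at 37C following 10 min compound preincubation. Stopped with luciferin detection buffer; luminescence read after 20 min.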

[14] = AP1 Signaling Pathway (AID 357; active = well fitted curve in either direction with a large enough effect, not every such curve was filed as active;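 note: ME-180 reporter cells stimulated with EGF at its EC50 level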); settings: ME-180 AP-1-bla reporter, EGF-induced, beta-lactamase ratio, 5 h
How it was run: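 Read-out was the 460nm/530nm emission ratio (excitation 405nm) after CCF4 loading for 2.5 hours at room temperature. Cells carried an AP-1-driven beta-lactamase reporter, were stimulated with EC50 EGF plus compound for 5 hours, and AC50 values came from titrations.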

[15] = NFAT Signaling Pathway (AID 444; active = well fitted curve in either direction with a large enough effect, not every such curve was filed as active;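 note: carbachol stimulus at about its EC50 of 1 µM final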); settings: Jurkat NFAT-bla M1, carbachol, beta-lactamase ratio, 5 h
How it was run: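 Jurkat cells carrying an NFAT-driven β-lactamase reporter and co-transfected muscarinic M1 receptor were treated with compound plus carbachol (1 uM final, an EC50 level) for 5 h at 37 °C. CCF4 loading followed for 1 h at RT; 460/530 nm ratio gave %activity.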

[16] = Stat Signaling Pathway (AID 446; active = well fitted curve in either direction with a large enough effect, not every such curve was filed as active;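 note: ME-180 cervical cancer cells given 40 pM IL-6 alongside compound; SIE-controlled beta-lactamase reporter measured as 460/530 nm FRET emission ratio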); settings: ME-180 (cervical carcinoma) SIE beta-lactamase reporter, IL-6 stimulated, 5 h
How it was run: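 Emission at 460 and 530 nm (excitation 405 nm) reports SIE-controlled beta-lactamase in ME-180 cells. Cells received compound with 40 pM IL-6 for 5 hrs at 37 C; data scaled between 300 pM IL-6 and 125 nM JAK-inhibitor controls.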

[17] = target: 3',5'-cyclic-AMP phosphodiesterase 4B (Homo sapiens) (UniProt Q07343); experiment: qHTS Assay for Inhibitors of PDE-IV (AID 607; active = well fitted activation curve with a large enough effect in the main read-out, with a control signal flat, not every such curve was filed as active)
Chain of 3',5'-cyclic-AMP phosphodiesterase 4B (Homo sapiens) (Q07343 whole entry, looked up): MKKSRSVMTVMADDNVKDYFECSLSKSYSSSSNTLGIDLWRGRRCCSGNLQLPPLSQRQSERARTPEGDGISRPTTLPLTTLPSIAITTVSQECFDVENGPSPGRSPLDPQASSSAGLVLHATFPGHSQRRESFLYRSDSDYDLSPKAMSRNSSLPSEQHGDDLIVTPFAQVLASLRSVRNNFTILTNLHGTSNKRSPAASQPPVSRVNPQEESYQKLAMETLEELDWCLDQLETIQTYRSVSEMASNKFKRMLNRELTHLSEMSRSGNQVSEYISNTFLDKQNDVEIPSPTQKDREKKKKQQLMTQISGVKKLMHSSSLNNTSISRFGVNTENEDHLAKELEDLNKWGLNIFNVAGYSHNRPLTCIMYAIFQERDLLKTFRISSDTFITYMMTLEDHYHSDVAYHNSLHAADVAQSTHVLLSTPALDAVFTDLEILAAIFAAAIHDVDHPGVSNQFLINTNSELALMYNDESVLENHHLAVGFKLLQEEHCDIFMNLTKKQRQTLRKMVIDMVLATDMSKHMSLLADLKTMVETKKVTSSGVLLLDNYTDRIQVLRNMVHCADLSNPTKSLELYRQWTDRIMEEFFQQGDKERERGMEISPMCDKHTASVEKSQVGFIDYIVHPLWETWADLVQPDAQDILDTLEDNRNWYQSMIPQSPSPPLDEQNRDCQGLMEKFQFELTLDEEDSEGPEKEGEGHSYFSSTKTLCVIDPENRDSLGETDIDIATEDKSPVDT
How it was run: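 The readout is membrane depolarisation from a cAMP-sensing CNG channel, detected with a potential dye at ex 535/em 590. Cells were HEK293-derived (endogenous PDE-IV) at 1000 cells/well, titrated up to 22.9 uM final.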

[18] = target: Cytochrome P450 3A4 (Homo sapiens) (UniProt P08684); experiment: qHTS Assay for Inhibitors and Substrates of Cytochrome P450 3A4 (AID 884); note: nearly all actives have a fitted effect of over 50% in size
How it was run: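 Luminescent readout of luciferin produced by CYP3A4 (20 nM) dealkylation of Luciferin-PPXE, 25 uM (its KM). NADPH-driven reaction ran 60 min at RT after 10 min compound preincubation; data scaled to 57 uM ketoconazole as 100% inhibition.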

[19] = target: Ubiquitin carboxyl-terminal hydrolase 1 (Homo sapiens) (UniProt O94782); experiment: Inhibitors of USP1/UAF1: Pilot qHTS (AID 504865);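 note: rhodamine fluorescence freed from ubiquitin-rhodamine substrate followed over time; top concentration of the series differs between compounds; nearly all actives have a fitted effect of over 35% in size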
How it was run: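 1nM USP1/UAF1 + cpd, 15 min RT; start w/ Ub-Rho 150nM final; kinetic FL 480/540 nm, 6 reads q60 s. Buffer 50mM HEPES pH 7.8, 0.5mM EDTA, 1mM TCEP, 0.01% Tween-20, 0.1 mg/ml BSA.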

## CC[C@H](C)C(=O)O[C@H]1CCC=C2C=C[C@H](C)[C@H](CC[C@@H]3C[C@H](O)CC(=O)O3)[C@H]21
[1]
  Potency: 31.6 µM (active)
[2]
  Potency: > 46 µM
[3]
  Potency: > 46 µM
[4]
  Potency: inactive
[5]
  outcome: inactive
[6]
  Potency: inactive
[7]
  outcome: inactive
[8]
  Potency: inactive
[9]
  Potency: inactive
[10]
  Potency: inactive
[11]
  outcome: inactive

## COC(=O)C1=C(C)NC(C)=C([N+](=O)[O-])[C@@H]1c1ccccc1C(F)(F)F
[1]
  Potency: 39.8 µM (active)
[3]
  Potency: > 46 µM
[6]
  Potency: inactive
[12]
  Potency: 6.31 µM (active)
[13]
  Potency: 126 nM (active)
[8]
  Potency: inactive
[9]
  Potency: inactive
[10]
  Potency: inactive
[11]
  outcome: inactive

## CCOC(=O)C1=C(C)NC(C)=C(C(=O)OC)[C@H]1c1cccc([N+](=O)[O-])c1
[14]; at 38 µM (top of the series)
  activity change, negative = inhibition: -24.5%
[1]
  Potency: 15.8 µM (active)
[15]; at 38 µM (top of the series)
  activity change, negative = inhibition: -17%
[16]; at 38 µM (top of the series)
  activity, negative = inhibition: 17.9%
[5]
  outcome: inactive
[13]
  Potency: 1.26 µM (active) and 251 nM (active)
[7]
  outcome: inactive
[8]
  Potency: inactive
[9]
  Potency: inactive
[10]
  Potency: inactive
[11]
  outcome: inactive

## CCn1ccnc1C[C@@H]1COc2ccccc2O1
[14]; at 38 µM (top of the series)
  activity change, negative = inhibition: -10%
[1]
  Potency: 15.8 µM (active)
[15]; at 38 µM (top of the series)
  activity change, negative = inhibition: -4.02%
[16]; at 38 µM (top of the series)
  activity, negative = inhibition: -3.71%
[2]
  Potency: > 46 µM
[3]
  Potency: > 46 µM
[4]
  Potency: inactive
[17]
  Potency: inactive
[5]
  outcome: inactive
[18]
  Potency: inactive
[12]
  Potency: 1.58 µM (active)
[7]
  outcome: inactive
[8]
  Potency: inactive
[9]
  Potency: inactive
[10]
  Potency: inactive
[11]
  outcome: inactive

## COc1cc([C@@H]2c3cc4c(cc3C(O[C@@H]3O[C@@H]5CO[C@@H](c6cccs6)OC5[C@H](O)[C@H]3O)C3COC(=O)[C@@H]32)OCO4)cc(OC)c1O (some centres not stated)
[9]
  Potency: inactive
[10]
  Potency: inactive

## C[C@@H](C[C@H](N)C(=O)O)C(=O)O
[14]; at 7.69 µM (top of the series)
  activity change, negative = inhibition: -5.85%
[1]
  activity change, negative = inhibition: -18.7% [at 11.4 µM]
[15]; at 7.69 µM (top of the series)
  activity change, negative = inhibition: 21.8%
[16]; at 7.69 µM (top of the series)
  activity, negative = inhibition: 15.7%
[2]
  Potency: > 46 µM
[3]
  Potency: > 9.22 µM
[4]
  activity change, negative = inhibition: -4.43% [at 11.4 µM]
[17]
  Potency: inactive
[13]
  activity, negative = inhibition: 46.1% [at 11.4 µM]
[9]
  Potency: inactive
[10]
  Potency: inactive

## CNC(=O)[C@H]1O[C@@H](n2cnc3c(NCc4cccc(I)c4)nc(Cl)nc32)[C@H](O)[C@@H]1O
[9]
  Potency: inactive
[10]
  Potency: inactive

## CCOC(=O)[C@@]12C[C@@H]1/C(=N/O)c1ccccc1O2
[14]; at 38 µM (top of the series)
  activity change, negative = inhibition: -6.63%
[1]
  Potency: 3.98 µM (active) and 316 nM (active)
[15]; at 38 µM (top of the series)
  activity change, negative = inhibition: -7.55%
[16]; at 38 µM (top of the series)
  activity, negative = inhibition: -6.6%
[2]
  Potency: > 46 µM
[3]
  Potency: > 46 µM
[4]
  Potency: inactive
[17]
  Potency: inactive
[5]
  outcome: inactive
[7]
  outcome: inactive
[19]
  Potency: inactive
[8]
  Potency: inactive
[9]
  Potency: inactive
[10]
  Potency: inactive
[11]
  outcome: inactive
